# Measured values as given in the supplement of paper PMC10646978.
# ± gives the standard deviation.
# Legend:
# Details in all cases: modulator concentration 10 µM
# [1] = test system: RAW-Dual (murine macrophage reporter line); assay: NF-kB reporter (SEAP) activity fold change vs agonist alone; higher = enhanced NF-kB activity
# How it was run: (§1)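 In 384-well plates holding 50 000 RAW-Dual murine macrophage reporter cells per well, compound at 10 μM final was pre-incubated for 1 hour at 37 °C, after which a PRR agonist was added overnight. Supernatant SEAP read with QUANTI-Blue at 620 nm absorbance reported NF-κB, and Lucia luciferase read with QUANTI-Luc luminescence reported IRF. Fold change values come from dividing each reporter signal by the mean of agonist-only control wells on the same plate, averaged over replicate plates with propagated errors.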
# [2] = test system: RAW-Dual (murine macrophage reporter line); assay: IRF reporter (Lucia luciferase) activity fold change vs agonist alone; higher = enhanced IRF activity
# How it was run: as §1
# [3] = test system: RAW-Dual (murine macrophage reporter line); assay: viability score (confluency relative to resting cells, overnight) (fraction); higher = more viable, active = viable (0.7 or more)
# How it was run: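 In 384-well plates, RAW-Dual macrophages received compound at a final 10 μM overnight. Two confluency masks were then made with IncuCyte software from IncuCyte images of all imaged wells. The viability score is defined as confluency relative to resting cells. Passing the cutoff required both masks to lie above 70% of resting cells.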
# [4] = agonist: CpG ODN 1826 0.5 ug/mL
Compound,"NF-kB reporter [1, 4]",NF-kB reporter ([1]; agonist: LPS 0.1 ug/mL),NF-kB reporter ([1]; agonist: MPLA […]),IRF reporter ([2]; agonist: 3'3'-cGAMP 10 ug/mL),IRF reporter ([2]; agonist: LPS 0.1 ug/mL),IRF reporter ([2]; agonist: MPLA […]),viability score [3]
Cn1cc(-c2cc(CNC(=O)c3cncc(Br)c3)ccn2)cn1,0.92 ± 0.041,1.05 ± 0.1,1.15 ± 0.065,0.872 ± 0.057,1.1 ± 0.17,1.3 ± 0.41,0.943 (active)
CC(C)Sc1ccc(CC(=O)N2CCC(S(C)(=O)=O)C2)cc1 (configuration not stated),0.975 ± 0.12,1.12 ± 0.1,0.973 ± 0.17,0.946 ± 0.053,1.12 ± 0.07,1.29 ± 0.17,0.993 (active)
Cc1cc(OC2CN(C(=O)Cn3cnc4ccccc43)C2)cc(=O)n1C1CC1,1.16 ± 0.11,1.09 ± 0.099,0.97 ± 0.026,1 ± 0.04,1.06 ± 0.06,0.955 ± 0.092,0.997 (active)
Cc1ccccc1OCC(O)CO (configuration not stated),0.813 ± 0.22,1.08 ± 0.054,0.955 ± 0.07,0.93 ± 0.058,0.951 ± 0.13,1.02 ± 0.12,0.997 (active)
O=c1cc(-c2ccc(O)c(O)c2)oc2cc(O)cc(O)c12 [Prestw-870],1.08 ± 0.18,1.21 ± 0.12,2 ± 0.16,0.181 ± 0.0054,0.663 ± 0.14,0.61 ± 0.065,0.995 (active)
CCN(CC)CCN1C(=O)C(O)=C(C(=O)c2ccc(Br)cc2)C1c1ccccc1F (configuration not stated),0.741 ± 0.061,0.884 ± 0.1,0.985 ± 0.1,0.94 ± 0.045,1.14 ± 0.08,1.2 ± 0.15,1.01 (active)
CC(C)=CCCC(C)=CC=NNC(=S)Nc1ccc(C)cc1,0.855 ± 0.049,1.12 ± 0.075,1.02 ± 0.065,0.256 ± 0.019,1.55 ± 0.19,1.5 ± 0.18,0.997 (active)
COc1cc(OC)c(C(=O)CCCN2CCCC2)c(OC)c1.Cl,0.98 ± 0.096,1.01 ± 0.063,1 ± 0.057,0.937 ± 0.081,0.941 ± 0.035,0.899 ± 0.07,1 (active)
O=C(CCCCCCNC(=O)c1cnc(N(c2ccccc2)c2ccccc2)nc1)NO,1.14 ± 0.067,0.318 ± 0.026,0.797 ± 0.15,0.954 ± 0.08,2.78 ± 0.69,3.16 ± 1,0.95 (active)
CC(=O)Nc1ccc(S(=O)(=O)N2CCCc3ccccc32)cc1,1.15 ± 0.092,0.888 ± 0.081,1.09 ± 0.1,1.13 ± 0.043,1.27 ± 0.24,1.54 ± 0.32,0.984 (active)
COc1ccc(CN2CCN(c3cc(C)nc4c5c(C)cc(C)nc5nn34)CC2)cc1F,1.02 ± 0.08,0.961 ± 0.071,1.06 ± 0.13,1.17 ± 0.037,1.34 ± 0.18,1.42 ± 0.2,0.995 (active)
CC1(C)CC(=O)C=C(Nc2ccc(Br)c(Cl)c2)C1,0.734 ± 0.066,0.962 ± 0.067,0.839 ± 0.083,1.14 ± 0.06,1.08 ± 0.066,1.08 ± 0.12,1.02 (active)
COC(=O)N[C@H](C(=O)N1CCC[C@H]1c1ncc(-c2ccc(-c3ccc(-c4cnc([C@@H]5CCCN5C(=O)[C@@H](NC(=O)OC)C(C)C)[nH]4)cc3)cc2)[nH]1)C(C)C.Cl.Cl,0.437 ± 0.029,0.513 ± 0.032,0.759 ± 0.045,1.27 ± 0.042,1.85 ± 0.48,1.99 ± 0.46,0.204 (inactive)
COC(=O)CNC(c1ccccc1)c1cc(Br)ccc1NC(=O)c1ccccc1Cl (configuration not stated),0.675 ± 0.059,1.08 ± 0.092,0.963 ± 0.091,1 ± 0.037,1.78 ± 0.17,1.59 ± 0.16,1.01 (active)
CC(C)(Oc1ccc(Cl)cc1)C(=O)Nc1cnoc1,1.05 ± 0.097,1.09 ± 0.082,1.08 ± 0.098,0.982 ± 0.037,1.03 ± 0.063,1.04 ± 0.17,0.979 (active)
COc1c(Cl)cc(C(=O)Nc2cccc(NC(=O)c3ccco3)c2)cc1Cl,1.15 ± 0.098,1.01 ± 0.056,0.682 ± 0.043,0.858 ± 0.022,1.1 ± 0.11,0.956 ± 0.29,1.01 (active)
CCOc1ccccc1OCCCCOc1cccc(C)c1,0.871 ± 0.064,0.936 ± 0.071,0.995 ± 0.028,0.996 ± 0.12,0.878 ± 0.13,0.96 ± 0.29,0.998 (active)
Cc1nc2sccn2c(=O)c1CCN1CCC(=C(c2ccc(F)cc2)c2ccc(F)cc2)CC1,0.91 ± 0.1,1 ± 0.061,0.901 ± 0.053,0.92 ± 0.056,1.12 ± 0.18,1.01 ± 0.15,1 (active)
Oc1c(Br)cc(C=NNc2nc3ccccc3s2)c(O)c1Br,0.957 ± 0.082,0.958 ± 0.098,1.08 ± 0.1,0.642 ± 0.069,1.35 ± 0.23,1.63 ± 0.44,1.03 (active)
Cc1oncc1C(=O)NCc1cc(C2CC2)n(C)n1,0.927 ± 0.087,0.954 ± 0.12,0.975 ± 0.065,0.946 ± 0.04,0.982 ± 0.072,0.921 ± 0.24,0.997 (active)
CC(C)NCC(O)COc1cccc2[nH]ccc12 (configuration not stated) [Prestw-90],1.59 ± 0.38,0.968 ± 0.068,1.13 ± 0.13,1.01 ± 0.046,1.17 ± 0.13,1.17 ± 0.11,0.985 (active)
O=C(CC1Sc2ccccc2NC1=O)Nc1ccccc1Cl (configuration not stated),1 ± 0.079,0.989 ± 0.067,1.01 ± 0.036,1.15 ± 0.21,1.04 ± 0.043,1.04 ± 0.15,1 (active)
CS(=O)(=O)O.Cc1ccc(N(CC2=NCCN2)c2cccc(O)c2)cc1,0.981 ± 0.19,1.03 ± 0.34,0.957 ± 0.09,0.628 ± 0.019,1.09 ± 0.28,1.04 ± 0.08,1 (active)
CN(C)CCCNc1cc(C(C)(C)C)nc2c(-c3ccccc3)cnn12,0.172 ± 0.017,0.13 ± 0.012,1.23 ± 0.18,0.0482 ± 0.0069,0.0973 ± 0.0058,0.712 ± 0.34,0.0497 (inactive)
CCOC(=O)N[C@@H]1CC[C@@H]2[C@@H](C1)C[C@H]1C(=O)O[C@H](C)[C@H]1[C@H]2/C=C/c1ccc(-c2cccc(F)c2)cn1,0.376 ± 0.022,0.451 ± 0.1,0.323 ± 0.019,0.653 ± 0.082,0.783 ± 0.15,0.737 ± 0.16,0.299 (inactive)
Nc1nc2ccc(OC(F)(F)F)cc2s1,0.955 ± 0.13,1.09 ± 0.3,1.02 ± 0.059,1.07 ± 0.044,1.15 ± 0.24,0.928 ± 0.14,0.965 (active)
